In the library only some 2.3% were active in any assay of this set; here they are far more common.
Nrf2 activator – Nrf2 pathway activation; Potency, µM (doses to about 46.1 µM), actives largely listed as activators; AID 624171; 410,000 compounds, 0.31% hits; AREc32 ARE-luciferase reporter (MCF7-derived line), luminescence, 24 h; also: nearly all actives have a fitted effect of over 65% in size
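Reporter line AREc32 (ARE-Fluc), seeded overnight in OPTI-MEM with 5% FBS; compound pin-transferred, 24 hr at 37 deg C, 5% CO2; luminescent read-out.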
IL2 activator – activates IL-2 in a cell-based reporter assay; 360,000 compounds, 0.065% hits; IL-2 activation reporter assay, cell-based qHTS; stimulated with anti-CD3/CD4/CD28 beads; in transgenic mouse T cells; activation, % (series mostly up to about 46 µM); in the data active = activation above about 50%; inconclusive = mostly about 30% to 49%
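First, unstimulated transgenic mouse T cells were exposed to compound for 60 min. Next, anti-CD3/anti-CD4-coated beads with anti-CD28 were added. Finally, after 18 h at 37 degrees C, EGFP and DsRed were imaged.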
A549 tox – kills or reduces viability of A549 cells in Nrf2 counter-screen | Potency, µM (doses to about 46 µM), actives largely listed as inhibitors | 390,000 compounds, 0.16% hits | A549 ARE-Fluc cells, CellTiter-Fluor viability, 18-24 h
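Cytotoxicity counterscreen: CellTiter-Fluor fluorescence was measured in A549 ARE_Fluc cells after 18-24 h of compound exposure in a concentration series. The subsequent BugLite luminescent read reports ARE-luciferase activity.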
Nrf2 inh – Nrf2 pathway inhibition; A549 ARE-Fluc reporter, luciferase luminescence, 18-24 h; Potency, µM (top dose mostly 46 µM), usual class: inhibitors; 360,000 compounds, 2.1% hits; also: nearly all actives have a fitted effect of over 60% in size
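Nrf2 function is reported as luminescence of an ARE-controlled luciferase in A549 cells. Compounds were tested at several concentrations, and a CellTiter-Fluor read on the same wells flagged cytotoxicity.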
Each line names hits and unclear results; the compound was inactive in the other large screens. Unless noted, calls follow the shape of the dose curve; as a rule, active = well fitted curve in the direction sought with a large enough effect; inconclusive = small, poorly fitted or top-dose-only effect, or another doubt; inactive = no such curve, though single readings can be large; an effect the other way counts as inactive or inconclusive.

Cc1ccc(N2CCN(C(=O)CCc3c(C)nc4ncnn4c3C)CC2)c(C)c1	Nrf2 inh 18µM (no result: IL2 activator)
Cc1ccc2[nH]c(=O)c(CN(Cc3ccco3)Cc3nnnn3Cc3ccccc3)cc2c1	Nrf2 inh inconclusive (no result: Nrf2 activator, IL2 activator)
CCOC(=O)C(=Cc1ccc(-n2cncn2)cc1)C(=O)OCC	Nrf2 activator inconclusive, A549 tox inconclusive, Nrf2 inh 18.4µM
O=C(CSc1nnnn1-c1ccc2c(c1)OCCO2)Nc1nc2c(s1)CCCC2	A549 tox inconclusive, Nrf2 inh 13µM
CN(C)c1ccc(N=C/C=C2\N(C)c3ccccc3C2(C)C)cc1	A549 tox inconclusive, Nrf2 inh inconclusive
COc1cc(/C=C/C(=O)c2ccc(NS(=O)(=O)c3ccc(C)cc3)cc2)cc(OC)c1O	Nrf2 activator inconclusive, A549 tox inconclusive, Nrf2 inh 23µM
COc1ccc(N2CCN(C(=O)CSc3nnc4n3C(C)(C)Cc3ccccc3-4)CC2)cc1	Nrf2 inh inconclusive
CSC1=NC(C)(C)C=C(/C=C/c2c(Cl)cccc2Cl)N1	Nrf2 activator inconclusive
COc1ccccc1-n1nc(-c2ccccc2)c2cnc3cc(C(F)(F)F)ccc3c21	none (no result: IL2 activator)
CCOC(=O)c1cc(-c2ccc(OC)cc2)n(CCC(=O)Nc2ccc(OC)cc2OC)c1C	none (no result: IL2 activator, Nrf2 inh)
CC(C)(C)c1ccc(Oc2ccc(N)cn2)cc1	Nrf2 inh 18µM
CCC1CSC(Nc2ccc(C(=O)/C=C/c3cccc(C)c3)cc2)=N1 (stereo not given)	Nrf2 inh 23.1µM
CCOc1cc(C2Nc3ccccc3C(=O)N2Cc2ccco2)ccc1OCc1ccccc1Cl (stereo not given)	Nrf2 inh inconclusive (no result: Nrf2 activator, IL2 activator)
O=C1CCCC2=C1C1(CCCC1)N=C(Nc1nc3cc(Cl)ccc3o1)N2	Nrf2 inh inconclusive (no result: Nrf2 activator, IL2 activator)
CCOC(=O)/C(=C\C=C\c1ccccc1)NC(=O)c1ccccc1	Nrf2 inh 9.2µM
CCN(CC)S(=O)(=O)c1nnc(NC(=O)COc2ccccc2F)s1	Nrf2 inh inconclusive (no result: IL2 activator)
O=C(Nc1cccc2cccnc12)OCc1ccccc1	none (no result: Nrf2 activator, IL2 activator)
O=[N+]([O-])c1ccccc1/C=N/Nc1nccnc1Cl	Nrf2 activator 6.3µM (no result: Nrf2 inh)
COCCn1c(N)c(C(=O)NCc2cccs2)c2nc3ccccc3nc21	Nrf2 inh 23µM
CC(C)(C)CC(C)(C)NC(=O)CSCC(=O)Nc1ccc2ccccc2c1	A549 tox inconclusive, Nrf2 inh 16µM
c1ccc(-c2noc(-c3cccnc3)n2)cc1	Nrf2 activator 3.2µM, Nrf2 inh inconclusive
Cc1ccc(C(=O)OCc2nc3ccccc3s2)o1	Nrf2 activator 10µM, Nrf2 inh inconclusive
COc1ccccc1N/C(N)=N/c1nc(CSc2ccc(C)cc2)cc(=O)[nH]1	Nrf2 inh 20.6µM
O=C(Nc1nnc(C2CC2)o1)c1ccc(S(=O)(=O)N2CCCc3ccccc32)cc1	Nrf2 inh 10µM
O=c1cc(-c2ccccc2F)oc2ccccc12	Nrf2 activator inconclusive
COc1ccc(C(=O)N(Cc2ccccc2)Cc2ccc(OC)c(COc3ccc(NC(C)=O)cc3)c2)cc1	Nrf2 inh inconclusive (no result: Nrf2 activator, IL2 activator)
Cc1c(C(=O)N2CCCCCC2)c(S(=O)(=O)N(Cc2ccccc2)C(C)(C)C)c(C)n1C	none (no result: IL2 activator)
Cc1cc2c(s1)c1cnn(Cc3ccc(OC(F)F)cc3)c(=O)c1n2C	none (no result: Nrf2 activator, IL2 activator)
O=C(Nc1ccn(Cc2c(F)c(F)cc(F)c2F)n1)c1ccc(COc2cc(Cl)ccc2Cl)o1	Nrf2 inh inconclusive
CC(C(=O)NCCS(=O)(=O)c1ccc(Cl)cc1)S(=O)(=O)c1ccc(Cl)cc1 (stereo not given)	Nrf2 inh 9.2µM
CSc1nccc(-c2c(-c3ccc(Cl)cc3)noc2C)n1	none
CC(NC(=O)c1cccc(S(=O)(=O)N2CCN(Cc3ccccc3)CC2)c1)c1ccccc1Cl (stereo not given)	Nrf2 inh inconclusive
CCn1c(=O)cc(SCC(=O)Nc2ccc(C)c(F)c2)c2ccccc21	Nrf2 inh 23.1µM (no result: IL2 activator)
COc1ccccc1CNC(=O)CCc1c(C)nc2cc(-c3ccc(Cl)cc3)nn2c1C	none (no result: IL2 activator)
N#CNC(=Nc1cccc(F)c1)SCc1cccc(F)c1	Nrf2 inh 23µM
COc1ccc(C(=O)NNC(=S)NC(=O)c2cc(-c3ccccc3)nc3ccccc23)cc1	A549 tox inconclusive, Nrf2 inh 18.4µM
C=C1C(=O)C2=CC1CCC(=O)C1(C)CCC(OC(C)=O)C(C)(C)C1CC2O (stereo not given)	Nrf2 activator inconclusive, A549 tox inconclusive, Nrf2 inh 14.6µM
O=C(NCc1ccco1)c1ccc(COc2cccc3ccccc23)cc1	Nrf2 inh 16µM
CC(C)OC(=O)c1cc(NC(=S)Nc2ccc([N+](=O)[O-])cc2)cc(C(=O)OC(C)C)c1	A549 tox inconclusive, Nrf2 inh 16µM
Cc1cccc(/C=C/C(=O)c2cc(Br)ccc(=O)c2O)c1	Nrf2 activator 22µM, A549 tox inconclusive, Nrf2 inh inconclusive
Cn1c(=O)c2[nH]c(C3CCCC3)nc2n(C)c1=O	Nrf2 inh 6.5µM
COC(=O)CC1Oc2ccc(C)cc2-n2cc(-c3ccc(F)cc3)nc21 (stereo not given)	none (no result: IL2 activator)
Cc1ccc(NC(=O)c2ccc(OCc3c(C)noc3C)cc2)cc1C	A549 tox inconclusive, Nrf2 inh 18µM
O=C(Nc1ccn(Cc2ccccc2F)n1)c1ccc(COc2ccccc2Cl)cc1	Nrf2 inh 18µM
Cc1ccc(-n2c(CC#N)n[nH]c2=S)c(C)c1	none
Clc1cnc(N/N=C/c2cccs2)c(Cl)c1	Nrf2 activator inconclusive, Nrf2 inh inconclusive
CCOc1ccc(OCC)c(S(=O)(=O)NCCOC23CC4CC(CC(C4)C2)C3)c1	Nrf2 inh inconclusive
C#CC(=O)N(c1ccc(OC)cc1OC)C(C(=O)NC1CCCC1)c1cccs1 (stereo not given)	Nrf2 activator inconclusive
O=[N+]([O-])c1ccc(Cl)c(/C=N/N2CCN(c3ccccc3)CC2)c1	Nrf2 activator 12.6µM
CC1(C)CC(=O)C2=C(C1)NC(Nc1nc3ccccc3o1)=NC2c1cccc(F)c1 (stereo not given)	none (no result: Nrf2 activator, IL2 activator)
Nc1c(C(=O)NCCN2CCOCC2)c2nc3ccccc3nc2n1CCc1ccccc1F	Nrf2 inh inconclusive
CSc1ccc(CCNC(=O)C2CCCN(S(=O)(=O)N(C)c3ccc(F)cc3)C2)cc1 (stereo not given)	Nrf2 inh inconclusive (no result: IL2 activator)
CN(c1ccccc1)S(=O)(=O)c1cccc(NC(=O)C2=NN(c3ccccc3)C(=O)CC2)c1	Nrf2 inh 21µM
C/C(=N/NC(=O)c1ccc2c(c1)OCO2)c1ccc(Br)s1	Nrf2 inh inconclusive
CCN(CC)C(=O)CSc1nc(-c2cccs2)cc(-c2cccs2)c1C#N	Nrf2 inh 18µM
Cn1cnc2c(=O)oc3ccc(S(=O)(=O)N4CCN(c5cccc(C(F)(F)F)c5)CC4)cc3c21	none (no result: IL2 activator)
Cc1cc(C)cc(NC(=O)CN2CCc3cc4c(cc3C2C)OCCCO4)c1 (stereo not given)	Nrf2 inh 26µM
Cc1cccc(C)c1OCc1cc(C(=O)NC2CCC2)no1	none
Cc1ccc(NC(=O)c2ccc(OCc3c(C)noc3C)cc2)c(C)c1	Nrf2 inh 23µM
CCN(C(=O)CSc1cc(-c2ccccc2)c2ccc(OC)cc2n1)C1CCS(=O)(=O)C1 (stereo not given)	A549 tox inconclusive, Nrf2 inh 23.1µM
COC(=O)C1=C[C@@H](C(=O)OC)C2C3=C(C(=O)[C@@]2(C)NC(=O)c2ccccc2)[C@H](C)[C@@H]2C(=O)N(C)C(=O)[C@@H]2[C@@H]3C1 (stereo not given in full)	none (no result: Nrf2 activator, IL2 activator)
CCOC(=O)COc1ccc(C)cc1C(=O)c1ccn2nc(-c3ccc(F)cc3)cc2n1	none (no result: IL2 activator)
CCN(CC)C(=O)[C@H]1CC(CC(=O)NCC23CC4CC(CC(C4)C2)C3)C(=O)N2CCc3c([nH]c4ccc(OC)cc34)[C@]12C (stereo not given in full)	Nrf2 inh 23.1µM
